Out of some 5,500 compounds screened, about 2,000 (36%) were called active. About 18% were inconclusive and are not listed. No stated cut-off is given here; in the data, active means normalized growth mostly below about 0.91 (no sharp cut-off); inconclusive means no clear call, values can overlap the other calls; inactive means mostly above about 0.92. The list shows a part of the results.
Test: chemical genetic growth profiling, strain panel (AID 1159580);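 further: tested at 20 µM; growth read once vehicle control cultures reached saturation at 30 °C; 1 = growth at the plate median or of vehicle wells; lower values mean less growth of the strain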
Details: S. cerevisiae deletion strains, growth OD
[1] = locus YAL013W, strain DEP1, active compounds read low
[2] = locus YDR150W, strain NUM1, active compounds read low
[3] = locus YGR078C, strain PAC10, active compounds read low
[4] = locus YNL153C, strain GIM3, active compounds read low
[5] = locus YPL241C, strain CIN2, active compounds read low

Measured: normalized growth

Nc1ccc(C(=O)/C(=C\c2cccc([N+](=O)[O-])c2)C(=O)c2ccc(-c3ccccc3)cc2)cc1
inactive: [1] 0.99 | locus YBR229C, strain ROT2, active compounds read low 0.984 | locus YDL101C, strain DUN1, active compounds read low 0.997 | [2] 0.975 | locus YEL061C, strain CIN8, active compounds read low 0.999 | [3] 0.997 | locus YHR030C, strain SLT2, active compounds read low 0.869 | locus YHR087W, strain rtc3, active compounds read low 0.993 | locus YJL187C, strain SWE1, active compounds read low 1 | locus YJR043C, strain POL32, active compounds read low 0.979 | locus YJR075W, strain HOC1, active compounds read low 0.997 | locus YKL190W, strain CNB1, active compounds read low 0.997 | locus YLR039C, strain RIC1, active compounds read low 1 | locus YLR058C, strain SHM2 (second series), active compounds read low 0.987 | locus YLR085C, strain ARP6, active compounds read low 0.877 | locus YLR262C, strain YPT6, active compounds read low 0.915 | locus YML094W, strain GIM5, active compounds read low 0.993 | locus YMR219W, strain ESC1, active compounds read low 0.988 | locus YMR263W, strain SAP30, active compounds read low 1.01 | [4] 0.966 | locus YNL298W, strain CLA4 (second series), active compounds read low 0.936 | locus YNL322C, strain KRE1, active compounds read low 0.971 | locus YNR030W, strain Alg12, active compounds read low 0.955 | locus YPL055C, strain LGE1, active compounds read low 1 | [5] 0.949 | locus YPR135W, strain CTF4, active compounds read low 0.945

CCN1C[C@]2(C)CC[C@H](O)[C@@]34C5C[C@@H]6[C@@H](OC)C[C@@](O)(C5[C@H]6O)[C@@H](CC23)C14 (some centres not stated)
inactive: [1] 1.01 | locus YAL040C, strain CLN3, active compounds read low 1 | locus YCL061C, strain MRC1 (second series), active compounds read low 1 | [2] 0.996 | locus YDR363W, strain ESC2, active compounds read low 1.03 | locus YER002W, strain NOP16, active compounds read low 1.01 | [3] 0.999 | locus YGR229C, strain SMI1, active compounds read low 1.02 | locus YMR307W, strain GAS1, active compounds read low 0.999 | locus YNL128W, strain TEP1, active compounds read low 1 | [4] 1.01 | locus YNL175C, strain NOP13, active compounds read low 1.01 | locus YNL197C, strain WHI3, active compounds read low 1.01 | locus YNL224C, strain SQS1, active compounds read low 0.997 | locus YOR083W, strain WHI5 (second series), active compounds read low 1.01 | [5] 1
